One test relates to rat CYP3A1, gene 25642. Briefly: NVS_ADME_rCYP3A1: NovaScreen (NVS) CYP450-related Enzyme Activity (ADME) Assay for rat CYP3A1 (AID 2283126). The procedure, abridged: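 Compounds went first at 10 uM duplicate, then to series with 20 uM maximum. Fluorescence from substrate turnover by the recombinant enzyme was measured 0.5 h post-dosing, inhibition scored against acetonitrile vehicle.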

Test [1] concerns the target rat CYP3A2, Cyp3a2 (gene 266682) (UniProt P05183). Briefly: NVS_ADME_rCYP3A2: NovaScreen (NVS) CYP450-related Enzyme Activity (ADME) Assay for rat CYP3A2 (AID 2283128). The procedure, abridged: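 Fluorescence readout of extracted rat CYP3A2 activity 0.5 h post-dose, acetonitrile as negative control. Single-point testing in duplicate at 10 uM, followed by concentration series to a 20 uM maximum for actives.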

The target in test [2] is human Acetylcholinesterase (AChE), ACHE (gene 43) (UniProt P22303). The experiment in a line: NVS_ENZ_hAChE: NovaScreen (NVS) Enzymatic Assay for human Acetylcholinesterase (AChE) (AID 2283129). The method, then:
NVS_ENZ_hAChE is a biochemical, single-readout assay that uses extracted gene-proteins in a cell-free assay. Measurements were taken 0.33 hour after chemical dosing in a 96-well plate.NVS_ENZ_hAChE is one of one assay component(s) measured or calculated from the NVS_ENZ_hAChE assay. It is designed to make measurements of enzyme activity, a form of enzyme reporter, as detected with absorbance signals by Colorimetric technology.Data from the assay component NVS_ENZ_hAChE was analyzed into 1 assay endpoint. This assay endpoint, NVS_ENZ_hAChE, was analyzed in the positive analysis fitting direction relative to DMSO as the negative control and baseline of activity. […] Furthermore, this assay endpoint can be referred to as a primary readout, because this assay has produced multiple assay endpoints where this one serves a enzymatic activity function. […]
Binding assays used specific radioligands (tritiated, iodinated) with non-radioactive competitive displacement ligands in agonist or antagonist protocols (as indicated) and various reference compounds and inhibitors to titrate specific binding to receptors and transporters. Most enzyme assays (CYPs, kinases, phosphatases, proteases, HDACs) used recombinant protein and specific substrates (fluorescence mostly, some colorimetric and radioactive) and inhibitors, followed by a biochemical separation of substrate and product. […]

Test [3] deals with human AMP-activated Protein Kinase, alpha 1 (AMPKa1), PRKAA1 (gene 5562) (UniProt Q13131). The experiment in a line: NVS_ENZ_hAMPKa1: NovaScreen (NVS) Enzymatic Assay for human AMP-activated Protein Kinase, alpha 1 (AMPKa1) (AID 2283130). The method, then:
(§1) NVS_ENZ_hAMPKa1 is a biochemical, single-readout assay that uses extracted gene-proteins in a cell-free assay. Measurements were taken 1 hour after chemical dosing in a 384-well plate.NVS_ENZ_hAMPKa1 is one of one assay component(s) measured or calculated from the NVS_ENZ_hAMPKa1 assay. It is designed to make measurements of enzyme activity, a form of enzyme reporter, as detected with fluorescence intensity signals by Fluorescence and electrophoretic mobility shift technology.Data from the assay component NVS_ENZ_hAMPKa1 was analyzed into 1 assay endpoint. This assay endpoint, NVS_ENZ_hAMPKa1, was analyzed in the positive analysis fitting direction relative to DMSO as the negative control and baseline of activity. Using a type of enzyme reporter, loss-of-signal activity can be used to understand changes in the enzymatic activity as they relate to the gene PRKAA1. Furthermore, this assay endpoint can be referred to as a primary readout, because this assay has produced multiple assay endpoints where this one serves a enzymatic activity function. To generalize the intended target to other relatable targets, this assay endpoint is annotated to the kinase intended target family, where the subfamily is serine/threonine kinase. […]

Test [4] addresses human Caspase 5 (CASP5), CASP5 (gene 838) (UniProt P51878). The experiment in a line: NVS_ENZ_hCASP5: NovaScreen (NVS) Enzymatic Assay for human Caspase 5 (CASP5) (AID 2283137). The procedure, abridged:
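Chemicals were first tested in duplicate at 25 uM against recombinant caspase 5 from E. coli. Activity was read by fluorescence intensity 2 hours after dosing. Those passing a preset inhibition threshold were retested in singleton concentration-response up to 50 uM.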

For test [5], the target named is human AKT serine/threonine Kinase 2 (AKT2), AKT2 (gene 208) (UniProt P31751). The experiment in a line: NVS_ENZ_hAKT2: NovaScreen (NVS) Enzymatic Assay for human AKT serine/threonine Kinase 2 (AKT2) (AID 2283141). The procedure, abridged:
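Cell-free fluorescence/electrophoretic mobility shift readout of recombinant human AKT2 activity, 1 h after chemical dosing. Duplicate primary screen at 25 uM, then singleton concentration-response up to 50 uM; loss of signal versus DMSO baseline.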

Test [6] has as its target human Aurora Kinase A - serine/threonine-protein Kinase 6 (AurA), AURKA (gene 6790) (UniProt O14965). Briefly: NVS_ENZ_hAurA: NovaScreen (NVS) Enzymatic Assay for human Aurora Kinase A - serine/threonine-protein Kinase 6 (AurA) (AID 2283142). The method, then:
as §1, with “NVS_ENZ_hAurA” for “NVS_ENZ_hAMPKa1”, “plate.NVS_ENZ_hAurA” for “plate.NVS_ENZ_hAMPKa1”, “NVS_ENZ_hAurA,” for “NVS_ENZ_hAMPKa1,”, “AURKA.” for “PRKAA1.”

Broadly, the AC50 is the midpoint of the concentration-response curve, whichever way the signal moves.

Inconclusive results are not listed. Activity calls are given as the source filed them. Rule for the calls: active = hit-call score of the fitted dose curve at least 0.9, where 1 is the maximum; inconclusive = response in the unintended direction; inactive = score below 0.9.

human AMP-activated Protein Kinase, alpha 1 (AMPKa1), PRKAA1 (gene 5562), sequence (Q13131 whole entry, looked up): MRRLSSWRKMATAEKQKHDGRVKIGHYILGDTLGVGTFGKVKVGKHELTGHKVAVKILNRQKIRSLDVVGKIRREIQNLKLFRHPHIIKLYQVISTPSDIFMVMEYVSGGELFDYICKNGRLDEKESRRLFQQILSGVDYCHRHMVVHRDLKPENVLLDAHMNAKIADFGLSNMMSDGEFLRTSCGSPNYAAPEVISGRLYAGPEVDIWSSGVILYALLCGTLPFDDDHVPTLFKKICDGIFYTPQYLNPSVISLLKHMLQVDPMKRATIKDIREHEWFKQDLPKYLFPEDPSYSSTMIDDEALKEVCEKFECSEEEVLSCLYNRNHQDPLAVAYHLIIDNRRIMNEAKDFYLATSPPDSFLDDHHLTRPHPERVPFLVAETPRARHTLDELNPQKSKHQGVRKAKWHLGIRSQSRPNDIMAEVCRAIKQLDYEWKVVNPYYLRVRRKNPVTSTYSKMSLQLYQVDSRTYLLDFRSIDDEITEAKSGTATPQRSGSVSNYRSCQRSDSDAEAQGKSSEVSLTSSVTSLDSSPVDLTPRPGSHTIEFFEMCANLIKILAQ
human Caspase 5 (CASP5), CASP5 (gene 838), sequence (P51878 whole entry, looked up): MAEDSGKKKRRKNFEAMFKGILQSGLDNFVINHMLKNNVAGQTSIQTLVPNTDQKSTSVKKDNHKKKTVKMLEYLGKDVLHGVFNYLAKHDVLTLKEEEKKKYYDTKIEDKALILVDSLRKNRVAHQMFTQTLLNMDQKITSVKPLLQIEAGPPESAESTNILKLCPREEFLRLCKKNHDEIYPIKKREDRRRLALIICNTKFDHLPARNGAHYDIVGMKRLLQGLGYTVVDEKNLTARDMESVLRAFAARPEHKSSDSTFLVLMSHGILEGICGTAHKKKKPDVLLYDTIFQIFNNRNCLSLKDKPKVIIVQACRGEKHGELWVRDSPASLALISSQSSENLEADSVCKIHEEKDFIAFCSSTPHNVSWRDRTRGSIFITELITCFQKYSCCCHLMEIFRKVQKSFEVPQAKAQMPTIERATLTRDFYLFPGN
human AKT serine/threonine Kinase 2 (AKT2), AKT2 (gene 208), sequence (P31751 whole entry, looked up): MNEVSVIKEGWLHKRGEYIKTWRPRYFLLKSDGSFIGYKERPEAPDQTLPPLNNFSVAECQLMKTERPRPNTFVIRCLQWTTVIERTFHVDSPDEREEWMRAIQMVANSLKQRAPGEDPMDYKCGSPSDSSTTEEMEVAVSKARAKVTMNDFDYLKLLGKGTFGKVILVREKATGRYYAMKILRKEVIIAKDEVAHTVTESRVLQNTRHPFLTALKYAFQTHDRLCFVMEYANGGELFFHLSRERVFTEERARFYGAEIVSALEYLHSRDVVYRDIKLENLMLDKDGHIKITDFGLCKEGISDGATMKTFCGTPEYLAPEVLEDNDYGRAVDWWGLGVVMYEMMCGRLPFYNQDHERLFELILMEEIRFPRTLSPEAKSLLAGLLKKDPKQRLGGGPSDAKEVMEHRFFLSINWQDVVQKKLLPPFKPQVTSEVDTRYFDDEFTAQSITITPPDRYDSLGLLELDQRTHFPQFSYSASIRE
human Acetylcholinesterase (AChE), ACHE (gene 43), sequence (P22303 whole entry, looked up): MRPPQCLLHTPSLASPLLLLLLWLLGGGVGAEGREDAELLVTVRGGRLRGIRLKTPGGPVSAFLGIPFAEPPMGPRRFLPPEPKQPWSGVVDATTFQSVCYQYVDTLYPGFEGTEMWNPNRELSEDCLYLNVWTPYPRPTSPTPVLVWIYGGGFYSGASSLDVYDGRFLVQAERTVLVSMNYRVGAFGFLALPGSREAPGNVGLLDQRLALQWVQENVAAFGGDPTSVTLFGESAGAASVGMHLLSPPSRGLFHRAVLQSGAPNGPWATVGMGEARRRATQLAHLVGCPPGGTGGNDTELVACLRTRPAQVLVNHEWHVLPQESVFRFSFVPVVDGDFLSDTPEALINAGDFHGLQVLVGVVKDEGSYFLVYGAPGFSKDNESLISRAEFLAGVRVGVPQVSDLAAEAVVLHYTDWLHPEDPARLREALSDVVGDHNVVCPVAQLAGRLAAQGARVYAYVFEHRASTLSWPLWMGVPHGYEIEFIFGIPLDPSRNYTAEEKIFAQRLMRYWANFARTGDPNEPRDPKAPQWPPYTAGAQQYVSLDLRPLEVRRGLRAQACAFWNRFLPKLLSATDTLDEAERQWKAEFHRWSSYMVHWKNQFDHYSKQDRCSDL
rat CYP3A2, Cyp3a2 (gene 266682), sequence (P05183 whole entry, looked up): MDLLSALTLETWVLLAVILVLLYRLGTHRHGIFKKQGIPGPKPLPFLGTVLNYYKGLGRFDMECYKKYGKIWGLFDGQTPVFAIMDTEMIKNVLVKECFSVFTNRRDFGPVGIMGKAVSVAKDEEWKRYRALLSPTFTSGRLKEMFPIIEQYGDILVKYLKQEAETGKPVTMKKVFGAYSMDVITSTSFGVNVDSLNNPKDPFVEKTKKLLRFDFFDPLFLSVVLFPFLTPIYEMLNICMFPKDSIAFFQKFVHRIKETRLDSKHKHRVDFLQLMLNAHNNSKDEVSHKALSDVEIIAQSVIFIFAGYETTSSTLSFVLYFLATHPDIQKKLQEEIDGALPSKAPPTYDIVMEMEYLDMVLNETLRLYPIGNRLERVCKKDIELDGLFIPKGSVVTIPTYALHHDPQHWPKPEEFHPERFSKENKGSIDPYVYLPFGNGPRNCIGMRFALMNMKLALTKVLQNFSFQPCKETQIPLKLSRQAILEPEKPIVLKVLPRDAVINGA
human Aurora Kinase A - serine/threonine-protein Kinase 6 (AurA), AURKA (gene 6790), sequence (O14965 whole entry, looked up): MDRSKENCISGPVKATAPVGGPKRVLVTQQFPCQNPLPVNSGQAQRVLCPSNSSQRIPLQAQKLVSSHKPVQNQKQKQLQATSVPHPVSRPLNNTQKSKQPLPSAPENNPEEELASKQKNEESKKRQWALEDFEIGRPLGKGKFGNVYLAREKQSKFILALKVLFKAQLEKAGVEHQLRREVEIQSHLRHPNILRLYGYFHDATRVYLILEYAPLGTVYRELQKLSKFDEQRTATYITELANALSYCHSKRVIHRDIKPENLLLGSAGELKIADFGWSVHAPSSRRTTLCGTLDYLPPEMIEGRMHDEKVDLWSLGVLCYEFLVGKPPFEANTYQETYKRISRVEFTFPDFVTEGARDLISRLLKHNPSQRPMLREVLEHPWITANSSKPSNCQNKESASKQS

`CO/N=C(/C(=O)OC)c1ccccc1COc1ccccc1C`: the AC50 in the test with rat CYP3A1, gene 25642 is 6.96 µM (active); in test [1], 6.28 µM (active). For `CCCCN(CCCC)SN(C)C(=O)Oc1cccc2c1OC(C)(C)C2`, the AC50 in test [2] is 1.31 µM (active). `CSC(C)(C)C=NO`: in test [3], the result was inactive. Same read-out and setting: the result for `O=P1(N(CCCl)CCCl)NCCCO1` (centres undefined) reads “inactive”. With `Cc1ccc2c(c1N)C(=O)c1ccccc1C2=O`, in test [4], the concentration at half-maximal activity (AC50) is 6.72 µM (active).

For the compound `CCOP(=S)(S)OCC`, the compound was classed as inactive in test [4]. As for `CC(C)(C)c1ccc(O)cc1`, the compound was called inactive in test [5]. With `CC(C)(C)OOC(C)(C)C`, in test [6], the call was inactive.

The record behind these values is PubChem BioAssay (EPA / NIEHS).
